Data from PubChem BioAssay (NCI).
This is part of a sample that, as a whole, favours compounds with a hit. Of some 83,000 tested, about 20% had one in any assay.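 Note: values are percent growth. 100 is the growth of untreated cells, values between 100 and 0 indicate rising inhibition; between -100 and 0 indicates cell death.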 A number with no mark means an inactive call. Active and inactive are the calls of the source.

tested on: IGROV1 ovarian; assay: NCI-60 one-dose screen, 48 h (100 = growth as untreated, 0 = no growth, -100 = all killed); settings: 10 µM unless noted
Description: Growth inhibition of the IGROV1 human tumor cell line is measured as a screen for anti-cancer activity. Cells are grown in 96 well plates and exposed to the test compound for 48 hours. Compounds are tested at a single concentration, which is 10^-5 M for most compounds. The reported endpoint is percent growth (GI% or GIPRCNT), where numbers from 0 - 100% represent growth inhibition, and numbers from -100% - 0 represent cell death. For example, a value of 40 represents 60% growth inhibition. A value of 0 means no net growth occurred over the course of the experiment. A value of -40 indicates 40% of cells at the beginning of the experiment died by the end of the experiment. A value of -100 means all cells are dead at the end of the experiment.
NCI-60 Human Tumor Cell Lines Screen was performed using the standard one-dose NCI protocol, which is described in more detail at https://dtp.cancer.gov/discovery_development/nci-60/default.htm.
Compounds with GIPRCNT values below 10 were considered active. Activity score was based on GIPRCNT using the following formula: […]
Score is 0 for GIPRCNT values of 100 or above, 50 for GIPRCNT values of 0, and 100 for GIPRCNT values of -100.

| SMILES | growth |
| --- | --- |
| O=C(Nn1c(NCC(=O)N2c3ccccc3Sc3ccccc32)nnc1-c1ccc(O)cc1)c1ccccc1 | 102% |
| O=C(S)CNC(=O)c1ccccc1 | 105% |
| Cc1ccc2sc3c(NCCCN)nc4ccccc4c3c(=O)c2c1 | 65.7% |
| Cn1cc(-c2cc3ncnc(Nc4ccc(CC(=O)Nc5cc(C(C)(C)C)on5)cc4)c3s2)cn1 | 11.1% |
| O=C(/C=C/c1cccc2ccccc12)c1ccc(NC(=O)c2ccccc2CN2C(=O)c3ccccc3C2=O)cc1 | 79.1% |
| c1cc(-c2nnc(SSc3ncnc4nc[nH]c34)o2)ccn1 | 48.2% |
| COc1cc(C)c(Cc2cnc(N)nc2N)cc1OC | 95.1% |
| CCCCCCNC(=O)Oc1ccc(/C(=C(\C)c2ccc(Cl)cc2)c2ccc(OCCN(CC)CC)cc2)cc1 | 55.2% |
| Cc1nc2ccccc2c(/C=C/c2ccccc2)c1C(=O)/C=C/c1ccc(C(F)(F)F)cc1 | -72.4% (active) |
| NS(=O)(=O)c1ccc(-n2nc(C(=O)N/N=C\c3ccc(F)cc3)cc2-c2ccc(Br)cc2)cc1 | 73.6% |
| C=C1C(=O)O[C@H]2[C@H]1CC/C(COC(=O)NCCOCCOCC(=O)Nc1ccc(OC)c(C(N)=O)c1O)=C\CC[C@@]1(C)O[C@@H]21 | 24.7% |
| CCc1cccc2c1S/C(=C/c1ccc(OC)cc1)C2=O | 30.4% |
| O=C1NC(=O)C(c2ccccc2)(c2ccccc2)N1Cc1cn(-c2c3ccccc3nc3ccccc23)nn1 | 83.3% |
| CN(C)CCCNc1nc2ccccc2c2c(=O)c3cc(F)ccc3sc12 | 40.5% |
| CCCCn1c(-c2ccc(-c3nc(-c4ccc(Cl)cc4)no3)cc2)nc(-c2ccccc2)c1-c1ccccc1 | 39.5% |
| Cc1ccc(-c2nc(N3CCN(CC(=O)Nc4ccc(Cl)cc4)CC3)c3ccccc3n2)cc1 | 96.3% |
| COc1cc(Nc2cn[nH]c2-c2ccc(Cl)cc2)cc(OC)c1OC | 39.8% |
| C=C1CC[C@@]2(C#N)[C@H]3[C@H](CC[C@@H]2C)[C@@H](C)C[C@@H](CC(C)(C)C#N)[C@H]13 | 42.9% |
| [O-][n+]1c2ccccc2[n+]([O-])c2c3ccccc3[nH]c21 | 13.8% |
| Cc1cc(=O)[nH]c(=O)n1Cc1cn(-c2c3ccccc3nc3ccccc23)nn1 | 33% |

| SMILES | growth |
| --- | --- |
| COc1ccc(CNC(=O)[C@H](O)[C@@H](N)Cc2ccccc2)cc1 | 109% |
| O=C(Oc1cccc2ccccc12)Oc1cccc2ccccc12 | 73.6% |
| COc1cc(C(=O)N2N=C(c3ccc(S(C)(=O)=O)cc3)CC2c2ccco2)cc(OC)c1OC (stereo not given) | -2.69% (active) |
| c1ccc(CO[C@H]2CO[C@H]3[C@@H]2OC[C@@H]3Oc2ccc(Nc3ncnc4ccsc34)cc2)cc1 | 70.3% |
| NC1=C(c2nn[nH]n2)C(c2ccccc2Cl)c2ccc3ccccc3c2O1 (stereo not given) | 63.2% |
| COc1cc(C(=O)/C=C/c2ccc(OCCCCCC[P+](c3ccccc3)(c3ccccc3)c3ccccc3)cc2)cc(OC)c1OC | -60.2% (active) |
| COC(=O)c1ccc2[nH]c(O)c(C(=Nc3ccc(N(C)C(=O)CN4CCN(C)CC4)cc3)c3ccccc3)c2c1 | 10.2% |
| CCOC(=O)c1sc2ncc(-c3ccc(OC)cc3)n2c1C | 81.4% |
| O=C1c2ccccc2NC(n2sc3ccccc3c2=O)N1c1ccccc1 (stereo not given) | 96.5% |
| COc1ccc(CN2c3ccccc3Sc3ccccc32)c(F)c1 | 50.3% |
| Fc1cc2c(cc1Cl)N(c1ncnc3ccc(-c4cnc5cnccn45)cc13)CC2 | 48.2% |
| O=C(O)CCC(=O)Nc1nnc(-c2ccccc2)s1 | 112% |
| NC[C@@H]1O[C@H](O[C@@H]2[C@@H](CO)OC(O[C@@H]3[C@@H](O)[C@H](N)C[C@H](N)[C@H]3OC3O[C@H](CN)[C@@H](O)[C@H](O)[C@H]3N)[C@@H]2O)[C@H](N)[C@@H](O)[C@@H]1O (stereo not given in full) | 110% |
| C#Cc1cccc(NC(=O)Nc2ccccc2NC(=O)CCl)c1 | -54.4% [8.25 µM] (active) |
| CS(=O)(=O)Nc1cc(-c2ccc3ncnc(Nc4cccc(Cl)c4F)c3c2)cnc1Cl | -8.72% (active) |
| COc1cccc(-c2nc(-c3ccc(NC(=O)c4ccccc4)cc3)[nH]c2-c2ccnc(Br)c2)c1 | 55.1% |
| Nc1ccccc1-c1cc2c(c3c1[nH]c1ccccc13)CCCCC2 | 97% |
| CN(C)CCN1CCN(c2ncccc2C2Nc3ccccc3-n3cccc32)CC1 (stereo not given) | 105% |
| CN(C(=O)NCc1cccc(F)c1Cl)[C@H](COC(=O)Nc1cc2ccccc2cn1)CC(O)CO (stereo not given in full) | 71.9% |
| COc1ccc(-c2cc(-c3cc(OC)c(OC)c(OC)c3)nc(N3CCOCC3)c2C#N)cc1 | 77.6% |
